Bioassay records: PubChem, National Center for Advancing Translational Sciences (NCATS)
D1 agonist = activates the human D1 dopamine receptor. P21728. HEK293 T-REx D1 cells, calcium flux, agonist mode. activation, % at 2 µM. actives 1% (n = 360,000); further: 0% is about no effect
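Agonism was scored from calcium flux recorded over 180 s (1 read/s) after pintool compound addition, following a 10-cycle baseline. Cells were inducible force-coupled HEK293 TREx D1, plated overnight at 30 C and loaded with no-wash calcium dye.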
TRHR ag = TRH receptor (human) agonism. P34981. TRHR cells, calcium flux fluo-8, FDSS agonist mode. activation, % at 2 µM. actives 0.18% (n = 360,000). AID 493084; further: 0% is about no effect
Target sequence (P34981 whole entry, looked up): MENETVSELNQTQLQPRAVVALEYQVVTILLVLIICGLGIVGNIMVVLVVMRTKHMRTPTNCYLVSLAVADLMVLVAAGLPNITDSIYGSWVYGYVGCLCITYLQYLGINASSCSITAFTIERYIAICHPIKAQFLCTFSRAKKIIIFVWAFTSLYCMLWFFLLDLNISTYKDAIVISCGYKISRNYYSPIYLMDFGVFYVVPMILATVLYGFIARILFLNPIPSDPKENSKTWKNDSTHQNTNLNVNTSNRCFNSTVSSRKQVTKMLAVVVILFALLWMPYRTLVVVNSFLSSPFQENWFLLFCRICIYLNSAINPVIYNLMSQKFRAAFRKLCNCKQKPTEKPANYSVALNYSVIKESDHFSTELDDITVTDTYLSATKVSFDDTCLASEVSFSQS
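Read-out: compound-evoked intracellular calcium rise in TRHR cells, fluo-8 dye, kinetic FDSS fluorescence at 1 s/cycle following a 10-cycle baseline. Cells cultured overnight before dye loading (30 min–1.5 h, RT).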
TRHR enhancer = allosterically enhances the human TRH receptor | P34981 | TRHR cells, fluo-8 calcium fluorescence, EC20 TRH enhancement | enhancement, % at 2 µM | actives 0.66% (n = 360,000) | AID 493056; in the data active means enhancement above about 30%; further: 0% is about no effect
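Enhancer read-out: after compound pinning and an initial kinetic agonist-mode read, an EC20 of TRH (10 nM final) was injected and fluo-8 calcium signal (Ex 480/Em 530) followed at 1 s/cycle for 100 cycles in TRHR-expressing cells.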
D1 antag = human D1 dopamine receptor antagonism | activity change, negative = inhibition, % at 10 µM | HEK293 TREx D1 cells, calcium flux, dopamine EC80; active compounds read low | actives 3.2% (n = 360,000) | P21728; in the data active means activity change below about -30%; further: on the % scale 0 is the no-effect control and ±100 the full control effect
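Tetracycline-induced HEK293 Trex D1 cells, force-coupled to calcium, dye-loaded; compounds added and read 180 s, then EC80 dopamine added and calcium flux tracked kinetically another 180 s.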
Glioma ERSR ind = ER stress response induction in glioma. U87-MG GRP78 promoter luciferase reporter, 16 h. Potency, µM, without a hit: top-dose activation, most hits filed as activators. actives 0.02% (n = 420,000). AID 602332; active means well fitted activation curve with a large enough effect; inconclusive means small, poorly fitted or top-dose-only effect; inactive means no such curve, though single readings can be large or run the other way; further: potency means the concentration at half of the fitted maximal effect; series mostly up to about 76 µM; % of control where 0% means no effect; nearly all actives have a fitted effect of over 35% in size
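ERSR induction read as luciferase luminescence (Bright-Glo, 10 min at room temperature) in stably transfected human U87-MG glioma cells exposed to compounds for 16 h, using GRP78 as sensor.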
D1 PAM = enhances dopamine response at the human D1 receptor | potentiation, % at 10 µM | AID 504651 | P21728 | actives 0.036% (n = 360,000) | HEK293 TREx D1 cells, calcium flux, dopamine EC20 potentiation; in the data active means potentiation above about 30%; further: 0% is about no effect
* marks the source's active call; other numbers are inactive results; ? = inconclusive; nt = not tested or not shown; ! = not confirmed by another sample. Most compounds without a hit are left out; they make up all but 4% or so of the library. Unless noted, no stated cut-off is given here; in the data, active means activation above about 30%; inactive means the rest.

SMILES | D1 agonist | TRHR ag | TRHR enhancer | D1 antag | Glioma ERSR ind | D1 PAM
CN(c1ccccc1)S(=O)(=O)c1ccc(Cl)c(C(=O)Nc2ccc(-c3nc4ccccc4[nH]3)cc2)c1 | 5.2 | 0.4 | 4.1 | -30.4* | -2.6% | -10.4
Cc1cccc(NC(=O)c2cc(-c3ccc4c(c3)OCCO4)on2)c1 | 34.6* | -0.5 | 2.7 | -65.8* | -6.5% | -1.3
CCS(=O)(=O)N1CCc2cc(OC)c(OC)cc2C1 | 0.4 | 0.0 | -2.5 | 6.0 | -2.9% | -1.6
CN1CCCC1=Nc1c2c(nc3ccccc13)N(C)CC2 | 0.5 | -0.1 | -7.6 | 23.9 | -1.9% | 0.1
Cc1nc2cc(-c3ccccc3)nn2c(C)c1CCC(=O)NCc1ccco1 | 4.4 | -1.0 | 0.7 | -31.5* | -9.8% | nt
CC(c1nnc(SCC(=O)c2c(N)n(C3CC3)c(=O)[nH]c2=O)n1-c1ccc(F)cc1)N(C)C (configuration not stated) | 0.5 | 0.8 | -10.6 | -1.5 | 2.1% | -4.2
COc1ccc(NC(=O)Nc2ccc3c(c2)N(C)C(=O)CS3)cc1OC | 4.7 | 0.0 | 5.7 | -18.1 | -0.2% | -1.6
C/C(=N/NC(=O)c1cc(-c2ccc(Br)s2)[nH]n1)c1ccco1 | 0.0 | -0.5 | 2.8 | -46.0* | 4.4% | -10.2
COc1ccc(C(C)(C)C)cc1NC(=O)c1cc(S(=O)(=O)N(C)C)ccc1N1CCCC1 | 4.0 | -0.5 | -6.2 | -50.8* | -3.8% | -9.3
CCCCC(=O)Nc1c(C(=O)N2CCN(c3ccccc3)CC2)oc2ccccc12 | 2.0 | -0.8 | -4.0 | -48.1* | -1.9% | -0.7
COc1ccc(Cl)cc1NC(=S)NCc1ccccn1 | 1.6 | 0.2 | 30.8* | 10.2 | -0.7% | -5.1
Cc1cc(C)cc(OCC(=O)Nc2ccc(-c3nc4ccccc4o3)cc2)c1 | 9.0 | 2.1 | -3.9 | -32.2* | nt | -3.1
COC(=O)c1cccc(C(=O)N2CCc3c(cnc(C)c3CNC(=O)/C=C/c3cccs3)C2)c1 | nt | nt | nt | nt | -2.0% | nt
Cc1ccc(C(=O)N2CCC(n3nccc3NC(=O)c3ccccc3C)CC2)cn1 | 4.8 | 0.7 | -4.6 | -6.6 | -3.8% | 9.9
Cn1nnnc1SCCCNCc1cccc(OCc2ccccc2Cl)c1 | 108.0* | 1.4 | 3.2 | -18.8 | -3.3% | 1.4
Cc1cc(SCC(=O)OCC(=O)NCc2ccc3c(c2)OCO3)c(C)cc1Br | 14.4 | 0.6 | 2.7 | -38.4* | -2.4% | -1.6
C/C(=N\NC(=S)NCc1ccccc1)c1ccccc1 | 0.9 | -0.4 | 5.0 | 13.8 | 7.7% | -0.1
Cc1sc(C2C(C#N)=C(N)N(c3ccc(Cl)cc3)C3=C2C(=O)CCC3)cc1CN1CCOCC1 (configuration not stated) | 2.2 | 1.1 | -7.8 | -1.7 | -1.8% | -0.3
COC(=O)c1nnn(CC(=O)Nc2cccc(Cl)c2C)c1C(=O)OC | 4.2 | 0.1 | 4.8 | -16.6 | 6.4% | 2.5
O=C(CN1CCC(C(=O)c2ccc(F)cc2)CC1)Nc1ccccc1 | 6.6 | -0.6 | -6.5 | -56.0* | -2.9% | -10.7
CC1=C(C(=O)OC(C)C)C(c2cccs2)C(C(=O)OC(C)C)=C(C)N1 | 6.6 | -0.6 | 2.1 | -32.2* | -1.5% | -5.0
O=C(COC(=O)c1cc(=O)[nH]c2ccc(Br)cc12)c1ccccc1 | 0.2 | -2.4 | 32.9* | 108.4 | -3.7% | 1.6
COc1ccc(Cn2c(CO)cnc2SCC(=O)Nc2cccc(NC(C)=O)c2)cc1 | 1.8 | -0.5 | 31.7* | -17.8 | 2.8% | 10.9
CCC1CN(C(=O)N2CCC(C(=O)NCCc3cc(OC)ccc3OC)CC2)c2ccccc2O1 (configuration not stated) | 0.8 | -0.4 | -3.6 | 6.6 | -3.4% | 2.0
O=c1c2ccccc2sn1-c1ccccc1F | nt | nt | nt | nt | -10.3% | nt
SMILES | D1 agonist | TRHR ag | TRHR enhancer | D1 antag | Glioma ERSR ind | D1 PAM
O=C(OCC(=O)N1CCc2ccccc21)c1cccnc1 | 1.8 | -0.2 | -0.6 | -7.7 | -1.4% | -11.2
N#C/C(=C\Nc1ccccc1O)c1nc2ccccc2o1 | 21.0 | 2.4 | 1.6 | -36.2* | -5.7% | -7.2
Cc1ccc(OCCCCNC2CCCCC2)c(C)c1 | 56.8* | -4.6 | -2.2 | -19.5 | -4.4% | -5.1
CN(Cc1ccccc1)S(=O)(=O)c1ccc(OCC(=O)N2CCC(C(N)=O)CC2)cc1 | 4.9 | 0.3 | -8.6 | -2.0 | -0.6% | 0.6
O=C(NCCc1ccccc1)C1CC(=O)N(c2ccc3c(c2)OCCO3)C1 (configuration not stated) | 2.7 | -0.1 | -0.3 | 7.0 | -1.6% | -2.6
C/C(=N\NC(=S)NCc1ccccc1)c1ccc(C#N)cc1 | 0.2 | 0.6 | -1.0 | -32.8* | -1.1% | -0.8
COC(=O)NC(c1ccco1)[C@@]1(C(=O)OC)CCCC1=O (some centres not stated) | nt | nt | nt | nt | -3.7% | nt
Cc1ccc(C)c(N2CCN(S(=O)(=O)c3cnc(N)nc3)CC2)c1 | -0.5 | -0.9 | 3.1 | 2.4 | -3.0% | -3.7
COc1cc(NC(=O)C(OC(=O)CNC(=O)c2ccccc2)c2ccccc2)c(OC)cc1Cl (configuration not stated) | 0.6 | 0.2 | -0.9 | 2.7 | nt | -1.1
COc1ccc(S(=O)(=O)n2c(C)nc3ccccc32)cc1C | 7.4 | -0.4 | -5.2 | -74.7* | -1.4% | -1.5
Cc1ccc(-c2nnc(OCCN3CCOCC3)c3ccccc23)cc1 | 0.3 | -0.7 | 1.2 | -24.0 | -0.6% | -2.3
O=C(Nc1ccccc1)Nc1cc([N+](=O)[O-])ccc1F | 20.1 | 1.8 | 3.4 | -18.9 | -0.6% | -7.5
Cc1nc2ccccc2n1CC(=O)N/N=C\C=C\c1ccccc1 | 1.9 | 0.2 | -3.0 | 0.7 | -3.4% | 1.4
O=C(Nc1cccc(-n2cnnn2)c1)c1ccco1 | 3.3 | -0.1 | -3.7 | -57.0* | 2.2% | -3.6
CC1(C)C2([N+](=O)[O-])CN3CC1([N+](=O)[O-])CN(C2)C3C(O)C(O)C(O)CO (configuration not stated) | 1.7 | 0.5 | 31.2* | 7.7 | 1.0% | -3.1
CC(C)(C)NS(=O)(=O)c1ccc(N2C(=O)c3ccccc3C2=O)cc1 | 4.3 | -0.2 | 1.0 | -22.9 | -3.1% | -1.1
Fc1ccc(NC(=S)NCCc2ccc(Cl)cc2)cc1 | 16.6 | 0.4 | -6.8 | -10.1 | 7.4% | -13.5
Cc1nc2ccc(NC(=O)c3ccc(S(=O)(=O)N(C)c4ccccc4)cc3)cc2s1 | 8.7 | 0.9 | -0.3 | -34.6* | -4.1% | -4.5
O=C(Nc1ccc(O)cc1C(=O)O)c1ccc2c(c1)C(=O)N(Cc1ccco1)C2=O | 1.7 | -0.7 | 2.0 | 9.4 | 0.2% | -1.2
COC(=O)c1nnn(CC(=O)NC(=O)Nc2ccccc2F)c1C(=O)OC | 4.7 | 0.6 | 31.0*! | 4.7 | -4.2% | -5.6
COc1cccc(C2=NOC(C(=O)Nc3cc(C)nn3-c3ccccc3)C2)c1OC (configuration not stated) | 6.1 | 0.3 | -3.3 | 5.2 | -3.7% | 0.1
